CYP2C19 activ – activators of human cytochrome P450 2C19. recombinant CYP2C19, luciferin-H EGE luminescence; hits give high values; 0 = fully inhibited enzyme, 1 = untreated enzyme. activation factor at 5 µM. P33261. 96,000 tested, under 10 active;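 active = activation factor of at least 2 at 5 µM in the primary screen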;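 note: 0 = wells with 2.5 mM tranylcypromine and 1 = vehicle-only wells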
Target sequence (P33261 whole entry, looked up): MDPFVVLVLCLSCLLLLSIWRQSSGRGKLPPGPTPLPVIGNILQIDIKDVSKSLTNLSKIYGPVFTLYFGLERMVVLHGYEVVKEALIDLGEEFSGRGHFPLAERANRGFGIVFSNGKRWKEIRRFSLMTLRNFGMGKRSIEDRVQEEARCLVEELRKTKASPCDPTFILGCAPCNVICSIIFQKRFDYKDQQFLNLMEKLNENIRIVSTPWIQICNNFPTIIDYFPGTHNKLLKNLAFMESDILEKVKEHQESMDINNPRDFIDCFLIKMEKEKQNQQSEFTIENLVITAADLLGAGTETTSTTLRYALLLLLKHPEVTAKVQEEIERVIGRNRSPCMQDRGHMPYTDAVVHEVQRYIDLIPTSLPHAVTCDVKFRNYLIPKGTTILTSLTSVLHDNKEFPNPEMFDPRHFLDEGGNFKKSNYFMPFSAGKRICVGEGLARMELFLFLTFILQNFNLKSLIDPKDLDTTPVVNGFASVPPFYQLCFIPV
sEH inh – blocks human soluble epoxide hydrolase activity | P34913 | recombinant human sEH enzymatic activity assay | inhibition, % at 2 µM | 91,000 tested, 0.34% active | AID 707; in the data active = inhibition above about 80%
CYP2C19 inh – human CYP2C19 inhibition; P33261; CYP2C19 Supersomes, luciferin-H EGE luminescence, 30 min; inhibition, % at 5 µM; 96,000 tested, 21% active; AID 778;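 active = CYP2C19 inhibition above a set limit at 5 µM in the primary screen, cut at about 50% in these data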;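 note: plate controls were negative control wells for no effect and 2.5 mM tranylcypromine positive control for full effect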
sEH act – activators of human soluble epoxide hydrolase; 91,000 tested, 0.04% active; activation, % at 2 µM; P34913; AID 717; purified human sEH enzymatic activity, activator screen; in the data active = activation above about 37%
CYP2C9 inhib – blocks human cytochrome P450 2C9; CYP2C9 Supersomes, luciferin-H conversion, luminescence; 96,000 tested, 20% active; inhibition, % at 5 µM; P11712; AID 777;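 active = blocking of liver enzyme CYP2C9 beyond about 50% at 5 µM, limit read from the data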
CYP2C9 activ – activators of human CYP2C9; recombinant CYP2C9, luciferin-H conversion, luminescence; hits give high values; factor 1 = untreated enzyme, 0 = blocked; P11712; activation factor at 5 µM; 96,000 tested, 1.4% active;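 active = activation factor of 2 or more for CYP2C9 at a 5 µM dose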;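 note: 0 = sulfaphenazole-blocked wells and 1 = vehicle-only wells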
Starred values were filed as active, the others as inactive. Compounds with a hit are over-represented: about 27% of the library has one in this group of screens.

What do the screens show for `Cc1ccc(O)c(C(=O)c2cc(C#N)c(=O)n(CC3CCCO3)c2)c1` (stereo unspecified)?
CYP2C19 activ: 0.3; sEH inh: -7.4; CYP2C19 inh: 66.0*; sEH act: 6.1; CYP2C9 inhib: 46.6; CYP2C9 activ: 0.5

Results for CCOC(=O)c1sc(=S)n(-c2ccc(Cl)cc2)c1SC ?
CYP2C19 activ: 1; sEH inh: -4.7; CYP2C19 inh: -0.6; sEH act: 6.9; CYP2C9 inhib: 26.7; CYP2C9 activ: 0.7

What do the screens show for `CN(C)c1ccnc(-n2cccc2/C=N/OCc2ccccc2)c1C#N`?
CYP2C19 activ: 0; sEH inh: 2.2; CYP2C19 inh: 95.8*; sEH act: -2.1; CYP2C9 inhib: 35.9; CYP2C9 activ: 0.6

What do the screens show for `O=C(O)c1cc2ccc3ccccc3c2[nH]1`?
CYP2C19 activ: 0.9; sEH inh: 1.2; CYP2C19 inh: 7.5; sEH act: -3.0; CYP2C9 inhib: 2.5; CYP2C9 activ: 1

What do the screens show for `CCC(C)NCCOCCOc1ccccc1-c1ccccc1` (stereo unspecified)?
CYP2C19 activ: 0.6; sEH inh: -17.0; CYP2C19 inh: 35.1; sEH act: 17.1; CYP2C9 inhib: -8.7; CYP2C9 activ: 1.1

How did CC1(C)CC(=O)C(C=NCCN2CCN(C(=S)Nc3ccccc3)CC2)=C(O)C1 do in these assays?
CYP2C19 activ: 0.7; sEH inh: -8.0; CYP2C19 inh: 31.7; sEH act: 11.2; CYP2C9 inhib: 8.0; CYP2C9 activ: 0.9

Results for CCOC(=O)C1CCN(c2nc3ccccc3nc2C(C#N)C(=O)OC(C)C)CC1 (stereo unspecified) ?
CYP2C19 activ: 0.1; sEH inh: 4.8; CYP2C19 inh: 91.6*; sEH act: -2.2; CYP2C9 inhib: 17.4; CYP2C9 activ: 0.8

Results for O=C(O)c1cc(S(=O)(=O)Nc2ccc3oc(=O)sc3c2)ccc1O ?
CYP2C19 activ: 0.8; sEH inh: 0.4; CYP2C19 inh: 23.2; sEH act: -0.1; CYP2C9 inhib: 85.1*; CYP2C9 activ: 0.1

How did CCC(Cc1ccccc1)NC(=O)C1CCN(S(=O)(=O)c2c(C)noc2C)CC1 (stereo unspecified) do in these assays?
CYP2C19 activ: 1.2; sEH inh: 7.9; CYP2C19 inh: -19.5; sEH act: -9.7; CYP2C9 inhib: 11.1; CYP2C9 activ: 0.9

What do the screens show for `CCOC(=O)COc1ccc(S(=O)(=O)N2CCc3ccccc3C2)cc1`?
CYP2C19 activ: 0.4; sEH inh: 15.0; CYP2C19 inh: 55.9*; sEH act: -10.5; CYP2C9 inhib: -49.2; CYP2C9 activ: 1.5

Results for O=C(COC(=O)CNC(=O)c1ccco1)Nc1ccc(Cl)cn1 ?
CYP2C19 activ: 0.5; sEH inh: -12.8; CYP2C19 inh: 53.5*; sEH act: 15.3; CYP2C9 inhib: 47.8; CYP2C9 activ: 0.5

Results for COC(=O)CSc1nnc(C)n1-c1cccc(C#N)c1 ?
CYP2C19 activ: 1.2; sEH inh: 9.7; CYP2C19 inh: -22.9; sEH act: -10.8; CYP2C9 inhib: -18.3; CYP2C9 activ: 1.2

Results for Cc1ccc(CN=C2Nc3ccccc3CS2)cc1 ?
CYP2C19 activ: 0.3; sEH inh: 3.1; CYP2C19 inh: 70.9*; sEH act: -0.3; CYP2C9 inhib: 34.9; CYP2C9 activ: 0.7

What do the screens show for `O=C(N/N=C/c1cccs1)c1cc(-c2ccc3ccccc3c2)n[nH]1`?
CYP2C19 activ: 0.9; sEH inh: -3.5; CYP2C19 inh: 5.1; sEH act: 7.0; CYP2C9 inhib: 30.3; CYP2C9 activ: 0.7

What do the screens show for `COC(=O)CN1C(=O)C(O)(CC(=O)c2ccc(C)o2)c2ccccc21` (stereo unspecified)?
CYP2C19 activ: 1.1; sEH inh: 0.8; CYP2C19 inh: -6.2; sEH act: 1.8; CYP2C9 inhib: -3.5; CYP2C9 activ: 1

What do the screens show for `CCOc1ccc(NC(=O)NCCCSC2CCCCC2)cc1`?
CYP2C19 activ: 0.9; sEH inh: 85.3*; CYP2C19 inh: 13.1; sEH act: -85.5; CYP2C9 inhib: 30.8; CYP2C9 activ: 0.7

How did CN(CC(=O)Nc1cccc2c1CCCC2)S(=O)(=O)c1ccccc1 do in these assays?
CYP2C19 activ: 0.7; sEH inh: 3.5; CYP2C19 inh: 25.5; sEH act: 0.5; CYP2C9 inhib: -127.9; CYP2C9 activ: 2.3*

How did Cc1ccc(N(Cc2ccco2)C(=O)c2cccc(S(=O)(=O)N(C)C)c2)cc1 do in these assays?
CYP2C19 activ: 0.6; sEH inh: -10.8; CYP2C19 inh: 39.9; sEH act: 13.6; CYP2C9 inhib: 28.4; CYP2C9 activ: 0.7

What do the screens show for `O=S(=O)(Nc1ccc(N2CCOCC2)cc1)c1ccc2ccccc2c1`?
CYP2C19 activ: 0.1; sEH inh: -5.2; CYP2C19 inh: 92.3*; sEH act: 0.8; CYP2C9 inhib: 46.0; CYP2C9 activ: 0.5

Screening data from PubChem BioAssay.
